# An excerpt weighted towards active compounds, which were near 18% of everything screened.
# VDR inh: blocks the human vitamin D receptor | P11473 | Potency, µM, inactives show max response, negative = inhibition, most hits filed as inhibitors | VDR-SRC2-3 peptide fluorescence polarization, 2 h | actives 0.93% (n = 400,000) | AID 504847
#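 Fluorescence polarization assay measuring small-molecule disruption of VDR binding to the coregulator peptide SRC2-3. Compounds were pin-transferred (23 nl) into the reagent mix and incubated 2 h at room temperature before reading.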
# TDP1 inh: TDP1 (human) enzyme inhibition; actives 0.28% (n = 350,000); Potency, µM (series often up to 130 µM), without a hit: at the top dose activity change, negative = inhibition, most hits filed as inhibitors; recombinant TDP1, AlphaScreen DNA substrate cleavage; Q9NUW8; also: nearly all actives have a fitted effect of over 40% in size
#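 AlphaScreen read-out: signal falls as enzyme removes the 3' tyrosine-FITC from a 5'-biotinylated DNA oligo (15 nM, 5 min, RT). Enzyme was E. coli-made recombinant Tdp1 at 1 nM, exposed to compound for 15 min beforehand; beads 10 ug/ml, 10 min.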
# DT40 TDP1 no CPT: qHTS for Inhibitors of human tyrosyl-DNA phosphodiesterase 1 (TDP1): qHTS in cells in absence of CPT | DT40 Tdp1-/- hTDP1 cells, no CPT, ATP luminescence, 48 h | Potency, µM (top dose mostly 46.2 µM), inactives show at the highest dose activity change, negative = growth inhibition, hits mostly inhibitors | actives 15% (n = 420,000); also: nearly all actives have a fitted effect of over 55% in size
#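 Chicken DT40 Tdp1-/- cells stably complemented with human TDP1 were seeded at 400 cells/well with DMSO in place of 20 nM camptothecin. After compound pinning, cells grew at least 48 hr at 37 °C; viability read by CellTiter-Glo luminescence.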
# TDP1 cell CPT: DT40-hTDP1 cell growth loss with CPT; actives 12% (n = 420,000); Potency, µM (series often up to 46.2 µM), without a hit: at the top dose activity change, negative = growth inhibition, hits mostly inhibitors; chicken DT40 Tdp1-/-;hTDP1 cells + 20 nM CPT, ATP luminescence, 48 h; also: nearly all actives have a fitted effect of over 55% in size
#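 Chicken DT40 Tdp1-/- cells complemented with human TDP1, 400 cells/well, exposed to compounds plus 20 nM camptothecin for at least 48 h at 37 C; viability read as ATP content by CellTiter-Glo luminescence.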
# KAT2A inh: GCN5L2 (KAT2A) acetyltransferase inhibition; Potency, µM (highest dose often 58.9 µM), for the others: at the top dose activity change, negative = inhibition, actives largely listed as inhibitors; actives 0.21% (n = 390,000); Q92830; AID 504327; GCN5L2 HAT assay, ThioGlo1 CoA-SH fluorescence
#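 ThioGlo1-coupled HAT assay: 20nM GCN5L2, 70uM acetyl-CoA, 75uM H3(1-25) peptide, pH 7.5. Fluorescence read at 340/540nm at start and after 20 min at room temperature.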
# PLK1 PBD block: PLK1 (human) polo-box domain binding inhibition; P53350; Plk1 PBD binding of FITC phosphopeptide, fluorescence polarization; Potency, µM, without a hit: max response, negative = inhibition, actives largely listed as inhibitors; actives 2.8% (n = 360,000); also: series mostly up to about 57 µM; nearly all actives have a fitted effect of over 65% in size
# * hit, by the source's call; ? = inconclusive; . = no result shown; [ ] = remark or other dose. Calls follow the shape of the dose curve; as a rule, active = well fitted curve in the direction sought with a large enough effect; inconclusive = small, poorly fitted or top-dose-only effect, or another doubt; inactive = no such curve, though single readings can be large; an effect the other way counts as inactive or inconclusive. % is scaled to controls: 0 for no effect and ±100 for the full control effect; potency is read from the fitted curve at half-maximal effect.
SMILES,VDR inh,TDP1 inh,DT40 TDP1 no CPT,TDP1 cell CPT,KAT2A inh,PLK1 PBD block
O=c1[nH][nH]c(=S)n1C1CCCCC1,35µM*,2%,-15%,-1%,16µM*,3µM*
CCS(=O)(=O)N1CCC(C(=O)Oc2ccc(Cl)cc2)CC1,-12%,.,-11%,-21%,-1%,27µM*
COc1ccccc1NC(=O)N(C)C[C@H]1OCc2cnnn2CCCC(=O)N([C@@H](C)CO)C[C@H]1C,.,.,2%,-7%,.,-21%
O=C1C=CCC(/C=C/c2ccccc2)O1 (centres undefined),-2%,7%,3.7µM*,2.3µM*,-2%,-2%
CN(CCNC(=O)c1cc2c(=O)n(C)c3ccccc3c2n1C)Cc1ccccc1,-6%,1%,?,?,-14%,-5%
Oc1ccc(NCc2ccccc2F)c2cccnc12,.,4%,.,.,.,.
Cc1ccc2cc(CN(c3ccccc3)S(=O)(=O)c3ccccc3)c(=O)[nH]c2c1,16%,.,?,-25%,-11%,-9%
COC(=O)CSc1nc(-c2ccccc2)c2c(c1C#N)CCCC2,5%,-3%,?,-14%,0%,?
CCC(C)[C@H](NC(=O)N1CCN(c2cccc(C(F)(F)F)c2)CC1)C(=O)OC (some centres undefined),-11%,8%,21µM*,15µM*,-2%,-3%
O=C(c1cc(COc2ccc3ncccc3c2)on1)N1CCCC(O)C1 (centres undefined),8%,0%,21µM*,?,2%,-22%
CC(=O)c1ccc(NC(=O)CSc2nc3[nH]c(=O)cc(O)c3s2)cc1,-13%,.,?,?,.,?
CCn1cc(C(=O)N[C@@H](CCSC)C(=O)NC(C)(C)CO)c(=O)c2cc3c(cc21)OCO3,-19%,.,-6%,-9%,-21%,-11%
O=C1C2CC=CCC2C(=O)N1c1ccc(NCCc2cccc(F)c2)c([N+](=O)[O-])c1 (centres undefined),-25%,7%,12µM*,?,-6%,-11%
COc1ccc(CCN=C(N)NS(=O)(=O)c2cc(F)ccc2F)cc1,-6%,5%[56.1 µM],-22%,-18%,?,-13%
CCCCOC(=O)c1ccc(NC(=O)CSC2=Nc3ccccc3C3CC=NN23)cc1 (centres undefined),?,3%,?,23µM*,-10%,-12%
S=C(Nc1ccccc1)NC1CCN(Cc2ccccc2)CC1,-10%,2%,?,-19%,-2%,-16%
CC(C)c1cccc2nc3c(c([Si](C)(C)C)c12)Cn1c-3cccc1=O,.,6%,.,.,.,.
CN1C(CC(=O)Nc2ccc(Cl)cc2Cl)c2ccccc2CC1(C)C (centres undefined),12%,-4%,16µM*,10µM*,-2%,1%
Nc1ccccc1C(=O)NNc1c2ccccc2nc2ccccc12,-12%,12%,13µM*,?,-2%,1%
COc1ccc(C(=O)N2CCN(c3ccccc3Cl)CC2)cc1S(=O)(=O)NC1CC1,-20%,4%,4.1µM*,?,1%,1%
CC[C@H]1C(Nc2ccccc2)C[C@@H]2CCN3C(=O)CC[C@H]1[C@H]23 (some centres undefined),-2%,.,?,-17%,.,-2%
Cc1ccc(NC(=O)c2cnc(SCC(=O)c3ccccc3)n(C)c2=O)cc1,-1%,0%,16µM*,-36%,3%,-4%
COc1ccc(-c2[nH]ncc2/C=N\NC(=O)c2ccc(C(C)(C)C)cc2)cc1OC,-6%,6%,26µM*,?,-16%,-11%
